Measured values as given in PubChem BioAssay (EPA / NIEHS).
Where “and” joins values, the source holds several entries; their conditions need not be identical. Equal entries are not always repeated. Calls of active or inactive are those of the source. How the source made its calls: active means hit-call score of the fitted dose curve at least 0.9, where 1 is the maximum; inactive means score below 0.9.

Experiment: BSK_BT_PBMCCytotoxicity: PBMC Cytotoxicity Assessment in the BioMAP Diversity Plus: BT Assay (AID 2284225)
Details: primary human B cells with PBMC
Protocol: BSK_BT is a cell-based, multiplexed-readout assay that uses B cell and peripheral blood mononuclear cells, a human vascular primary cell co-culture, with measurements taken at 24 hours after chemical dosing in a microplate: 96-well plate.BSK_BT_PBMCCytotoxicity is an assay component measured in the BSK_BT assay. It measures dehydrogenase activity, a form of viability reporter, as detected with fluorescence intensity signals by Alamar Blue Reduction technology.Data from the assay component BSK_BT_PBMCCytotoxicity was analyzed at the endpoint, BSK_BT_PBMCCytotoxicity, in the positive analysis fitting direction relative to DMSO as the negative control and baseline of activity. Using a type of viability reporter, gain or loss-of-signal activity can be used to understand cellular changes in viability. To generalize the intended target to other relatable targets, this assay endpoint is annotated to the 'cell cycle' intended target family, where the subfamily is 'cytotoxicity'.
The levels of cell surface (or secreted, indicated by the prefix "s") biomarker endpoints were measured by ELISA. Overt cytotoxicity to cells in confluent adherent cultures (all systems other than the BT system) was assessed by measuring total protein levels using sulforhodamine B (SRB) staining in parallel cultures at the time of biomarker measurements, indicated as SRB endpoints. For proliferation assays for adherent cell types, individual cell types are cultured at sub-confluence and relative cell numbers quantified by SRB staining at time points optimized for each system (48 h: 3C and CASM3C systems; 72 h: BT and HDF3CGF systems; 96 h: SAg system). SRB was performed by staining cells with 0.1% SRB after fixation with 10% TCA and reading wells at 560 nm.Viability and proliferation of PBMC (T cells) was quantified by Alamar Blue reduction for the SAg and BT systems. For PBMC viability (referred to as PBMC Cytotoxicity within the assay endpoint names), cells were plated (75,000/well in a 96-well plate) and then chemical samples added for 1 h before addition of activators, SEB and TSST-1 (20 ng/mL final concentration each). Cells were incubated for 90 h. Then, Alamar Blue (20 uL/well) (Invitrogen, Cat DAL1100) was added for 6 h, and the plates were read with a fluorescence microplate reader at 546/580 nm (excitation/emission). For PBMC proliferation, cells were plated and activated as above but incubated for only 16 h prior to addition of Alamar Blue. Plates were read after 6 h.

Compound	outcome	AC50
CCCCCCCCCCC1CO1 (stereo not given)	inactive	–
CCCCCCC(O)CCCCCCCCCCC(=O)OC (stereo not given)	inactive	–
CN(C)CCC(c1ccc(Cl)cc1)c1ccccn1 (stereo not given)	inactive	–
CC[N+](CC)(CC(=O)Nc1c(C)cccc1C)Cc1ccccc1	inactive	–
O=C(C(=O)c1ccccc1)c1ccccc1	inactive	–
Cc1cccnc1	inactive	–
CN(C)c1ccc(C(c2ccccc2)c2ccc(N(C)C)cc2)cc1	–	33.7 µM (active)
COC(=O)/C=C\C(=O)OC	inactive	–
Sc1nc2ccccc2s1	inactive	–
Cc1cc(-n2nc3ccc(Cl)cc3n2)c(O)c(C(C)(C)C)c1	inactive	–
CCCCCCCCCCCCCCCCCC[N+](C)(C)C	–	4.37 µM (active)
OC(C(F)(F)F)(C(F)(F)F)C(O)(C(F)(F)F)C(F)(F)F	–	55.4 µM (active) and 36.9 µM (active)
CC(C)CC(=O)CC(C)CC(C)C (stereo not given)	inactive	–
Oc1cccc2ccccc12	inactive	–
CCCCCCCCCC/C=C/C1CC(=O)OC1=O (stereo not given)	inactive	–
